Bioassay records deposited in PubChem by National Center for Advancing Translational Sciences (NCATS).
Pf growth 96h: P. falciparum growth inhibition at 96 hour, primary screen for plastid delayed-death inhibitors | P. falciparum luciferase reporter growth, 96 h | Potency, µM (top dose mostly 28.7 µM), for the others: top-dose activity change, negative = inhibition, hits mostly inhibitors | hit rate 6.9% among 320,000; further: on the % scale 0 is the no-effect control and ±100 the full control effect
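Two parasite generations (96 h, 37 C, 5% CO2) of compound exposure in infected erythrocytes (0.05% parasitemia, 2% hematocrit). Luciferase-reporter P. falciparum; decreased luminescence indicates inhibited growth, aimed at apicoplast-acting delayed death.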
SARS PLpro yeast: blocks SARS-CoV papain-like protease in a yeast assay; S. cerevisiae expressing SARS-CoV PLpro, growth rescue; AID 485353; Potency, µM (top dose mostly 32.9 µM), inactives show top-dose activity, positive = growth rescue, usual class: activators; hit rate 0.19% among 330,000; calls by dose curve; further: 0% is about no effect; nearly all actives have a fitted effect of over 55% in size
Pf growth 48h: inhibits P. falciparum growth in the first generation, 48 h | AID 504832 | P. falciparum luciferase growth in erythrocytes, 48 h | hit rate 5.9% among 310,000 | Potency, µM (series often up to 28.7 µM), for the others: at the top dose activity change, negative = inhibition, most hits filed as inhibitors; further: on the % scale 0 is the no-effect control and ±100 the full control effect
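Erythrocytes infected with P. falciparum carrying an integrated firefly luciferase reporter (2% hematocrit, 0.1% parasitemia final) were exposed to compounds in RPMI 1640 with 0.5% Albumax at 37 C, 5% CO2. Growth inhibition was scored as reduced luminescence.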
AMA1-RON2 inh: inhibitors of Plasmodium falciparum AMA1-RON2 interaction; AlphaScreen AMA1-biotinylated RON2 peptide binding; Potency, µM (titrated, usually from 58.2 µM), for the others: top-dose activity change, negative = inhibition, hits mostly inhibitors; hit rate 0.2% among 360,000;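 further: 0% = vehicle wells and -100% = peptide control; nearly all actives have a fitted effect of over 45% in size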
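AMA1 (3D7) with his tag at 25 nM final met compounds first, then biotinylated RON2 peptide at 25 nM; detection used donor plus acceptor beads, 10 µg/mL apiece, read by AlphaScreen after 30 min at room temperature.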
The depositor's hits bear a star; ? = inconclusive; · = not tested or not shown; [ ] = dose if it differs, or a comment. Hits are enriched below; roughly 9.4% of the tested compounds scored in any of these assays. Unless noted, the call rests on the fitted dose curve; in most records, active means well fitted curve in the direction sought with a large enough effect; inconclusive means small, poorly fitted or top-dose-only effect, or another doubt; inactive means no such curve, though single readings can be large; an effect the other way counts as inactive or inconclusive. Potency means the concentration at half of the fitted maximal effect.

SMILES | Pf growth 96h | SARS PLpro yeast | Pf growth 48h | AMA1-RON2 inh
c1ccc2cc(CSCc3nc4ccccc4[nH]3)ccc2c1 | ? | -65% | 13µM* | -8%
CCc1ccccc1NC(=O)Nn1cnnc1 | -3% | -3% | 17% | -8%
CC(C)Oc1ccc(S(=O)(=O)N2CCOCC2)cc1NC(=O)Cc1cccs1 | ? | 5% | 13µM* | 1%
COc1ccc(CCNC(=O)c2cc(S(=O)(=O)N3CCCCC3)ccc2Cl)cc1 | ? | -5% | 3% | -3%
Cc1cc(NC(=O)CSc2nc3c(c(=O)n2-c2ccc(Br)cc2)SCC3)no1 | -23% | -21% | 7.4µM* | 6%
COc1cc2c(cc1OC)C(c1cc3cc4c(cc3[nH]c1=O)OCO4)N(C(=O)C1CC1)CC2 (stereo not given) | 18% | 9% | 13µM* | -14%
O=C(Nc1ccc(-c2nc3ccccc3o2)cc1)c1ccc(N2CCOCC2)c([N+](=O)[O-])c1 | ? | -3% | -3% | 10%
COC(=O)c1ccc(C2c3[nH]c4ccccc4c3C[C@H]3C(=O)N(C4CCN(Cc5ccccc5)CC4)CC(=O)N23)cc1 (stereo not given in full) | 3.3µM* | 0% | 4.7µM* | -7%
COc1ccc(NS(=O)(=O)c2cc(NC(=O)c3cccc(OCc4c(C)noc4C)c3)ccc2OC)cc1 | 6.6µM* | -15% | 9.3µM* | 7%
CCOC(=O)c1ccc(NC(=O)CC2SC3=NCCN3C2=O)cc1 (stereo not given) | 7% | 0% | 32% | 18%
O=C(C1CCC1)N1CCc2cc(S(=O)(=O)N3CCCCC3)ccc21 | ? | 1% | -15% | -6%
CCOCCCNC(=O)Cc1ccc(Br)cc1 | 4% | 10% | 12% | -8%[2.32 µM]
O=C(CSc1nnnn1C1CC1)Nc1cccc(S(=O)(=O)N2CCCC2)c1 | ? | -1% | ? | 15%[11.6 µM]
CSc1ccccc1NC(=O)COC(=O)c1cnc(C)cn1 | · | -1% | · | -9%[11.6 µM]
Cc1ccc(OCC(=O)N/N=C/c2c[nH]c3ccccc23)c([N+](=O)[O-])c1 | 38% | 0% | 4% | 0%
CCN1CCN(C(c2cccnc2)c2c(NC(=O)c3ccco3)sc(C)c2C)CC1 (stereo not given) | 4.7µM* | -1%[6.58 µM] | 4.1µM* | -7%
O=C1c2cccc3cccc(c23)N1Cc1cccc(F)c1 | ? | -62% | -37% | 137%
CC(C)C(C)NC(=O)CSc1nc2scc(-c3ccco3)c2c(=O)n1-c1ccccc1 (stereo not given) | · | 3% | 12µM* | -3%
CCOc1ccc(Nc2nc3c(c(=O)[nH]2)CCCC3)cc1 | 235% | 3% | 2.3µM* | 8%
CC1(C)NC(=O)N(CCCCOc2ccc3ccccc3c2Cl)C1=O | ? | -2% | · | -14%
Cc1ccn2c(NC3CCCC3)c(-c3ccsc3)nc2c1 | 10% | -6% | 0% | 3%
COc1ccc(Cl)cc1C(=O)Nc1ccc2nc3n(c(=O)c2c1)CCCC3 | 2.1µM* | -1% | ? | 0%
CCOc1ccc2nc(NC(=O)COc3ccc(N(C)S(=O)(=O)c4ccc(C)cc4)cc3)sc2c1 | ? | 0% | 2.3µM* | 0%
C/C(=N\NC(=O)c1ccc(Cn2cc([N+](=O)[O-])cn2)o1)c1cccc(NC(=O)c2cccnc2)c1 | 4.1µM* | 19% | -27% | 19%
CCOc1ccccc1C1C(C#N)=C(N)Oc2cc(N)ccc21 (stereo not given) | ? | 3% | · | -5%
SMILES | Pf growth 96h | SARS PLpro yeast | Pf growth 48h | AMA1-RON2 inh
Oc1c(Cl)cc(CN2CCOCC2)c2cccnc12 | 5.9µM* | -10% | 4.7µM* | -78%
O=C(NCCOc1ccccc1F)C1CCC(=O)N(CCc2cccc(F)c2)C1 (stereo not given) | 15µM* | 3% | ? | 4%
COCCCNC(=O)c1c[nH]c2ccc(S(=O)(=O)N3CCc4ccccc43)cc2c1=O | 5% | -3% | 12µM* | -3%
O=S(=O)(c1ccccc1)C1(C2CC(c3ccccc3)=NO2)CC(O)C1 (stereo not given) | ? | -3% | 35% | 0%
Cc1cccc2cc(C(c3nnnn3C(C)(C)C)N(Cc3ccco3)CC3CCCO3)c(=O)[nH]c12 (stereo not given) | ? | 1% | 12µM* | -3%
CC(=O)c1ccc(S(=O)(=O)Nc2cc3c(cc2C(C)=O)OCO3)cc1 | 108% | 0% | -17% | -14%
CN(C)CCNc1nc2c(c(=O)[nH]c(=O)n2C)n1CC(O)COc1ccc(Cl)cc1Cl (stereo not given) | ? | -27% | ? | 14%
C/C(=N\NC(=O)c1nn(C)c(C)c1Br)c1ccc(NC(=O)C2CCCC2)cc1 | 13µM* | 4% | -18% | -2%
COc1ccc2nc(NC(=O)/C=C/c3ccc4c(c3)OCO4)sc2c1 | 1.9µM* | -8% | -1% | ·
COc1cc(/C=C/C(=O)OCc2cn3cc(Cl)ccc3n2)ccc1O | ? | 3% | 10µM* | 2%
COc1ccc(-c2cc(C(F)(F)F)n3nc(C(=O)N4CCCCC4)cc3n2)cc1 | 35% | -7% | ? | 3%
C=CCNC(=S)N/N=C/c1cn(-c2ccccc2)nc1-c1ccc(OC)cc1 | 11% | 22% | -21% | 52%
N=c1ccn(Cc2ccc([N+](=O)[O-])cc2)cc1 | ? | -1% | 4.1µM* | -20%
CCn1c(-c2csc3ccccc23)n[nH]c1=S | ? | -6% | 13% | 42%
O=C(O)C(Cc1ccccc1)N1C(=O)/C(=C/c2cccs2)SC1=S (stereo not given) | 10µM* | 0% | 4% | 12%
c1ccc(OCCOCCN2CCN(C(c3ccccc3)c3ccccc3)CC2)cc1 | -23% | -14% | ? | ?
CC(C)(C)c1ccc(Oc2ccc(NC(=O)c3cccs3)cn2)cc1 | 13µM* | -4% | 2.6µM* | 6%
CCCCN1C(=O)/C(=C2/Sc3ccc(OC)cc3N2CC)SC1=S | 9.3µM* | 1% | 31% | -1%
CCOC(=O)C1CCN(C(=S)Nc2ccc(S(N)(=O)=O)cc2)CC1 | ? | 6% | 12% | -12%
O=S(=O)(O)c1cc(O)c2ccc(Nc3ccccc3)cc2c1 | · | · | · | -23%
COc1ccc(CN2C(=O)C(CC(=O)NCCN3CCOCC3)CC(C(=O)N(C)C)=C2C)cc1 (stereo not given) | · | · | · | 0%
CCOc1cccc(C(=O)NC(=S)Nc2cccnc2)c1 | 2.6µM* | 4% | 39% | -1%[2.32 µM]
O=C1Cc2cc(S(=O)(=O)Nc3cccc([N+](=O)[O-])c3)cc3c2N1CCC3 | 6.6µM* | 7% | -16% | -10%
Cc1ccccc1Nc1nn2c(=O)c3ccc(C(=O)N4CCCC(C)C4)cc3nc2s1 (stereo not given) | · | · | · | -8%
CC1CN(c2ccc([N+](=O)[O-])cc2Cl)CCN1 (stereo not given) | 17% | 1% | 3% | -18%
CC(=O)C1=C(c2ccccc2)NC(=S)NC1c1ccc(O)c(O)c1 (stereo not given) | 13µM* | -1% | -4%[5.75 µM] | ?
CCCCCCCC(=O)O | -10% | 4% | -11% | -1%
Cc1ccc(S(=O)(=O)N2CCCN(C(=O)c3cc4ccccc4[nH]3)CC2)cc1 | 12µM* | -22% | ? | -13%
O=C(Nc1ccc(Cl)c([N+](=O)[O-])c1)Nc1nc2ccccc2s1 | 10µM* | 1% | ? | ·
